# What was measured:
# Assay in all cases: PBM binding z-score (relative to random genomic background probes); higher = stronger binding; sequences stand for … in GC…GCGATTGACAGCGTAGAATGAAGG
# [1] = system: FXR:RXRa (NR concentration 270 nM, RXRa partner concentration 90 nM)
# In short: (§1)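 Probes were double-stranded and carried 34-nt variable regions with direct-repeat seeds, single-nucleotide variants, half-site ablations and random human genomic background sequences, printed on custom Agilent 4×180K protein-binding microarrays. Arrays were incubated 1 h with ligand-free nuclear receptor dimers in PBS pH 7.4, 2% milk, 0.02% Triton X-100, 1 mM DTT, 0.2 mg/mL BSA and 0.4 mg/ml salmon testes DNA. Antibodies against each partner (one per run) detected binding, and scanned fluorescence was regression-normalized. Binding z-scores use the random background probes as reference.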
# [2] = system: LXRa:RXRa (NR concentration 270 nM, RXRa partner concentration 90 nM)
# In short: as §1
# [3] = system: LXRa homodimer (NR concentration 270 nM)
# In short: as §1
# [4] = system: LXRb:RXRa (NR concentration 270 nM, RXRa partner concentration 90 nM)
# In short: as §1
# [5] = system: LXRb homodimer (NR concentration 270 nM)
# In short: as §1
# [6] = system: PPARa:RXRa (NR concentration 270 nM, RXRa partner concentration 90 nM)
# In short: as §1
# [7] = system: PPARg:RXRa (NR concentration 180 nM, RXRa partner concentration 90 nM)
# In short: as §1
# [8] = system: PPARg:RXRa 270nM:90nM, anti-RXR (NR concentration 270 nM, RXRa partner concentration 90 nM)
# In short: as §1
# [9] = system: PPARg:RXRa 30nM:10nM, anti-RXR (NR concentration 30 nM, RXRa partner concentration 10 nM)
# In short: as §1
# [10] = system: PPARg:RXRa 90nM:30nM, anti-RXR (NR concentration 90 nM, RXRa partner concentration 30 nM)
# In short: as §1
# [11] = system: PPARg:RXRa DBDmut IVT, anti-RXR (DBD mutation: RXRa K156A/R161A, NR concentration 270 nM, RXRa partner concentration 90 nM)
# In short: as §1
# [12] = system: PPARg:RXRa IVT, anti-PPARg (NR concentration 270 nM, RXRa partner concentration 90 nM)
# In short: as §1
# [13] = system: PPARg DBDmut:RXRa IVT, anti-PPARg (DBD mutation: PPARg1 K132A/R137A, NR concentration 270 nM, RXRa partner concentration 90 nM)
# In short: as §1
# [14] = system: PPARg DBDmut IVT, anti-PPARg (DBD mutation: PPARg1 K132A/R137A, NR concentration 270 nM)
# In short: as §1
# [15] = system: PPARg homodimer (NR concentration 180 nM)
# In short: as §1
# [16] = system: PXR:RXRa (NR concentration 270 nM, RXRa partner concentration 90 nM)
# In short: as §1
# [17] = system: PXR homodimer (NR concentration 270 nM)
# In short: as §1
# [18] = system: RARa:RXR (NR concentration 270 nM, RXRa partner concentration 90 nM)
# In short: as §1
# [19] = system: RARa homodimer (NR concentration 270 nM)
# In short: as §1
# [20] = system: RARb:RXRa (NR concentration 270 nM, RXRa partner concentration 90 nM)
# In short: as §1
Sequence,PBM binding z-score [1],PBM binding z-score [2],PBM binding z-score [3],PBM binding z-score [4],PBM binding z-score [5],PBM binding z-score [6],PBM binding z-score [7],PBM binding z-score [8],PBM binding z-score [9],PBM binding z-score [10],PBM binding z-score [11],PBM binding z-score [12],PBM binding z-score [13],PBM binding z-score [14],PBM binding z-score [15],PBM binding z-score [16],PBM binding z-score [17],PBM binding z-score [18],PBM binding z-score [19],PBM binding z-score [20]
CGTTACGGGTCACGAGGTTATAGCACGACGAGCG,6.83,4.97,0.389,4.23,-0.0926,6.15,6.94,6.69,2.7,5.8,4.5,5.57,1.39,0.539,1.92,4.65,0.178,5.93,0.803,4.56
TATACAGGGTCAAAAGCCAGAGTACGAATGTCGA,5.93,5.72,1.74,4.3,2.65,5.48,6.57,6.01,3.42,5.08,1.58,3.89,1.82,1.55,1.9,3.49,0.526,4.49,0.877,3.73
CGGCAAAGTTCAACTAAGGTAACGTAAAGCACGC,7.42,5.93,2.94,3.99,1.22,5.03,4.7,5.19,1.6,3.81,0.283,1.29,-0.451,-0.173,3.39,5.43,2.72,3.93,0.447,5.16
TAGCCTAGGTCATGGGACAGTATACCACGCGAAC,5.01,3.4,0.47,3.01,0.331,4.29,3.92,3.74,1.14,2.55,1.93,3.38,0.841,0.664,2.06,1.99,-0.252,2.89,0.415,3.88
CCGACTGGGGAAAGGTTACCATAACGCACAGCCA,0.564,1.86,0.0866,1.75,-0.554,2.76,2.69,3.64,1.61,3.26,0.181,0.852,-0.712,-0.726,1.01,1.26,0.0491,1.9,0.439,1.74
GCTGCTAGGTCAGGTTGGTCAGCTCACGGGTACG,1.27,0.883,-0.243,0.696,-0.186,1.57,0.553,0.724,-0.171,0.333,3.01,2.19,-0.391,-0.956,0.943,0.37,0.00075,0.901,0.262,3.26
CGTCCAAGGTGAAGGTCAGTGAAAGAGACTCGAA,1.84,1.4,-0.233,1.25,-0.872,3.04,2.5,2.81,0.634,1.96,1.92,2.94,-0.298,-0.465,0.911,1.43,-0.222,2.11,0.387,3.93
TGAATGAGGGTATAAGATCAGGGAACGTTGCAAA,0.413,0.344,-0.145,0.00334,0.501,0.874,0.576,1.23,1.11,0.839,0.322,0.573,0.938,0.423,0.497,0.178,0.202,0.234,-0.0465,0.303
AGTCAGAGTTCACTAGGTAACGTAAGATTCAGCT,4.41,4.52,2.25,2.64,0.624,4.54,5.57,5.35,2.12,4.4,2.59,4.05,1.02,0.611,2.37,4.41,3.8,2.72,0.385,3.97
CCAGACAGGTGAAGGGTAACTCAGTCTGGTACGC,-0.0331,0.00398,-0.524,0.172,-0.582,1.76,2.98,3.63,1.6,3.42,0.998,1.9,-0.966,-0.622,0.674,-0.0608,-0.0922,0.0219,-0.195,1.04
GCGACTGGGGCATCCGCAGGTTACCATAACTTAA,-0.134,-0.356,-0.324,0.722,-0.515,1.06,0.756,0.848,-0.543,0.0228,3.8,3.27,-1.11,-0.898,-0.268,0.263,-0.637,0.49,-1,0.89
CCGACTGGTGCAAAGGTTACCATACTCAGTACGA,0.595,1.59,0.244,1.89,-0.483,3.86,6.69,6.67,4.73,6.75,0.299,2.67,0.0281,-0.547,1.18,2.07,-0.109,2.87,0.34,1.96
CGAACGAGGGCATGACTTGATAGCAAATGCCGAT,0.404,0.369,-0.781,0.0827,-0.668,1.26,1.28,0.865,-0.352,0.26,2.69,1.81,-0.27,-0.449,-0.43,0.219,-0.361,0.614,-0.682,2.01
AGAAGGAGGTTAAGATCAGGGAAACAGAATACAT,1.65,1.79,0.422,2.19,1.11,2.82,1.84,1.67,0.855,1.19,1.24,1.78,1.73,0.272,2.06,1.5,1.36,1.51,1.44,1.85
CCAGACCGGTGAGAAGGTAACTCAGCCTCGATTA,-0.29,0.0278,0.205,-0.175,-0.35,-0.101,-0.0328,-0.307,-0.601,-0.547,-0.324,-0.727,-1.57,-1.1,0.768,-0.393,-0.18,-0.155,0.901,-0.00175

# Reference: the supplement of paper PMC6555819
